About 83,000 compounds went through this panel and 20% of them were active in at least one assay; those are over-represented in the sample as a whole.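 Each cell line was grown in a 96-well plate and treated with one concentration of compound for 48 hours. Values below 10 were considered active.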 Activity calls are given as the source filed them.
Experiments:
Assay in all cases: NCI-60 one-dose screen, 48 h (100 = growth as untreated, 0 = no growth, -100 = all killed)
Conditions in all cases: 10 µM unless noted
SK-MEL-2 melanoma = test system: SK-MEL-2 melanoma
EKVX NSCLC = test system: EKVX NSCLC
SN12C renal = test system: SN12C renal
UO-31 renal = test system: UO-31 renal
TK-10 renal = test system: TK-10 renal
ACHN renal = test system: ACHN renal
CAKI-1 renal = test system: CAKI-1 renal
A498 renal = test system: A498 renal
CCRF-CEM leukemia = test system: CCRF-CEM leukemia
MOLT-4 leukemia = test system: MOLT-4 leukemia
SR leukemia = test system: SR leukemia
RPMI-8226 leukemia = test system: RPMI-8226 leukemia
OVCAR-8 ovarian = test system: OVCAR-8 ovarian
OVCAR-5 ovarian = test system: OVCAR-5 ovarian
OVCAR-4 ovarian = test system: OVCAR-4 ovarian
SK-OV-3 ovarian = test system: SK-OV-3 ovarian
IGROV1 ovarian = test system: IGROV1 ovarian
OVCAR-3 ovarian = test system: OVCAR-3 ovarian
HS 578T breast = test system: HS 578T breast
NCI/ADR-RES ovarian = test system: NCI/ADR-RES ovarian

Measured: growth

CCOC(=O)c1c(-c2ccccc2)n2c(=O)cc(C)c3c(O)c(O)cc1c32
inactive: SK-MEL-2 melanoma 83.8% | EKVX NSCLC 86.6% | SN12C renal 68.7% | UO-31 renal 51.1% | TK-10 renal 89.2% | ACHN renal 47% | CAKI-1 renal 52% | A498 renal 88.6% | CCRF-CEM leukemia 17.1% | MOLT-4 leukemia 36.1% | SR leukemia 22.4% | RPMI-8226 leukemia 36.5% | OVCAR-8 ovarian 29.1% | OVCAR-5 ovarian 70.1% | OVCAR-4 ovarian 15.4% | SK-OV-3 ovarian 76.3% | IGROV1 ovarian 61.2% | HS 578T breast 87.7% | NCI/ADR-RES ovarian 15.3%
active: OVCAR-3 ovarian 0.992%

COc1cc(-c2nc3occn3c2-c2ccnc(NCCCNS(=O)(=O)c3ccccc3)n2)ccc1F
active: RPMI-8226 leukemia 5.21%
inactive: SK-MEL-2 melanoma 34.2% | EKVX NSCLC 44.7% | SN12C renal 44% | UO-31 renal 11.5% | TK-10 renal 49.5% | ACHN renal 37.3% | CAKI-1 renal 29.7% | A498 renal 57.1% | CCRF-CEM leukemia 17.3% | MOLT-4 leukemia 11% | SR leukemia 56.4% | OVCAR-8 ovarian 21.9% | OVCAR-5 ovarian 111% | OVCAR-4 ovarian 33% | SK-OV-3 ovarian 59.2% | IGROV1 ovarian 49.8% | OVCAR-3 ovarian 66.2% | HS 578T breast 75.6% | NCI/ADR-RES ovarian 20.5%

O=C(CCCCCCN1CC(=O)N2[C@@H](C3CCCCC3)c3[nH]c4ccccc4c3C[C@H]2C1=O)NO
active: SN12C renal -97.1%
inactive: SK-MEL-2 melanoma 69.2% | EKVX NSCLC 77.7% | UO-31 renal 84.8% | TK-10 renal 48.5% | ACHN renal 88.7% | CAKI-1 renal 70.8% | A498 renal 82.1% | CCRF-CEM leukemia 26.5% | MOLT-4 leukemia 10.3% | SR leukemia 11.5% | RPMI-8226 leukemia 39.5% | OVCAR-8 ovarian 54.1% | OVCAR-5 ovarian 66.6% | OVCAR-4 ovarian 84.6% | SK-OV-3 ovarian 71.5% | IGROV1 ovarian 29% | OVCAR-3 ovarian 71.1% | HS 578T breast 70.2% | NCI/ADR-RES ovarian 105%

C#Cc1cccc(Nc2nc3ccc([N+](=O)[O-])cc3nc2Nc2cccc(C#C)c2)c1
active: SK-MEL-2 melanoma -53.8% | EKVX NSCLC -12% | SN12C renal -39.1% | UO-31 renal -84.1% | TK-10 renal -34.4% | ACHN renal -1.34% | CAKI-1 renal -25.8% | A498 renal -20.3% | CCRF-CEM leukemia -33.9% | MOLT-4 leukemia -47.5% | SR leukemia -22.1% | RPMI-8226 leukemia -21.7% | OVCAR-8 ovarian -23.3% | OVCAR-5 ovarian -17.6% | OVCAR-4 ovarian -43.7% | SK-OV-3 ovarian -84.9% | IGROV1 ovarian -29% | OVCAR-3 ovarian -67.4% | HS 578T breast -19.1% | NCI/ADR-RES ovarian -9.97%

Cc1[nH]c(C(=O)Nc2cccc(OC3CCNCC3)c2)c(Cl)c1Cl
inactive: SK-MEL-2 melanoma 88.4% | EKVX NSCLC 86.1% | SN12C renal 70.3% | UO-31 renal 67.1% | TK-10 renal 123% | ACHN renal 62.8% | CAKI-1 renal 70.3% | A498 renal 25.1% | CCRF-CEM leukemia 55.3% | MOLT-4 leukemia 41.5% | SR leukemia 13.6% | RPMI-8226 leukemia 43.2% | OVCAR-8 ovarian 94.2% | OVCAR-5 ovarian 95.4% | OVCAR-4 ovarian 98.6% | SK-OV-3 ovarian 96.5% | IGROV1 ovarian 60.6% | OVCAR-3 ovarian 82.4% | HS 578T breast 56.6% | NCI/ADR-RES ovarian 89.2%

Nc1c(C(=O)Nc2ccccn2)sc2nc3c(cc12)C(O)CCC3 (stereo not given)
inactive: SK-MEL-2 melanoma 43.8% | EKVX NSCLC 42.1% | SN12C renal 44.3% | UO-31 renal 43.6% | TK-10 renal 47.4% | ACHN renal 46.2% | CAKI-1 renal 28.9% | MOLT-4 leukemia 34% | SR leukemia 14.4% | OVCAR-8 ovarian 36.5% | OVCAR-5 ovarian 46.7% | OVCAR-4 ovarian 59.4% | SK-OV-3 ovarian 17.4% | IGROV1 ovarian 47.9% | NCI/ADR-RES ovarian 17.7%
active: A498 renal 3.12% | CCRF-CEM leukemia 6.62% | RPMI-8226 leukemia 2.23% | OVCAR-3 ovarian -19.1% | HS 578T breast 6.09%

Cc1ccc(-c2cc(C(=O)N3N=C(c4ccc(N)cc4)CC3c3ccc(Cl)cc3)c3ccccc3n2)cc1 (stereo not given)
inactive: EKVX NSCLC 44.5% | SN12C renal 48.8% | UO-31 renal 42.9% | TK-10 renal 24.5% | ACHN renal 51.7% | CAKI-1 renal 24% | CCRF-CEM leukemia 12.8% | MOLT-4 leukemia 25.2% | SR leukemia 11.2% | RPMI-8226 leukemia 19.9% | OVCAR-8 ovarian 25.7% | OVCAR-5 ovarian 75.2% | OVCAR-4 ovarian 69% | SK-OV-3 ovarian 34.2% | IGROV1 ovarian 47.4% | OVCAR-3 ovarian 14.6% | NCI/ADR-RES ovarian 21.7%
active: SK-MEL-2 melanoma 2.76% | A498 renal 0.316% | HS 578T breast 6.64%

CCCCCCCC/C=C\CCCCCCCCOc1ccccc1CC(=O)NCC[N+]1(C)CCCCC1
inactive: SK-MEL-2 melanoma 88.2% | EKVX NSCLC 93.4% | SN12C renal 43.2% | UO-31 renal 94.8% | TK-10 renal 75.8% | ACHN renal 110% | CAKI-1 renal 81.9% | A498 renal 94.6% | CCRF-CEM leukemia 23.1% | MOLT-4 leukemia 20.5% | RPMI-8226 leukemia 19.7% | OVCAR-8 ovarian 60.5% | OVCAR-5 ovarian 66.2% | OVCAR-4 ovarian 34.1% | SK-OV-3 ovarian 85.2% | IGROV1 ovarian 16.5% | OVCAR-3 ovarian 41.3% | HS 578T breast 77.2% | NCI/ADR-RES ovarian 99.3%
active: SR leukemia -5.14%

COC(=O)/C=C1/SC(=Nc2cccc(Cl)c2)N(CCc2c[nH]c3ccc(O)cc23)C1=O
active: SK-MEL-2 melanoma -15.8% | CCRF-CEM leukemia 0.545% | MOLT-4 leukemia -8.3% | SR leukemia -8.45% | RPMI-8226 leukemia -23.9% | OVCAR-8 ovarian -4.55% | IGROV1 ovarian 4.15% | OVCAR-3 ovarian 3.41%
inactive: EKVX NSCLC 45.7% | SN12C renal 10% | UO-31 renal 17.7% | TK-10 renal 89.2% | ACHN renal 15.9% | CAKI-1 renal 37.4% | A498 renal 79.9% | OVCAR-5 ovarian 58.7% | OVCAR-4 ovarian 24.9% | SK-OV-3 ovarian 86.6% | HS 578T breast 27.7% | NCI/ADR-RES ovarian 18.4%

CC(/C=C1\SC(=S)N(CC(=O)NC(Cc2c[nH]c3ccccc23)C(=O)O)C1=O)=C\c1ccccc1 (stereo not given)
inactive: SK-MEL-2 melanoma 110% | EKVX NSCLC 98.5% | SN12C renal 95% | UO-31 renal 63.9% | TK-10 renal 122% | ACHN renal 96.5% | CAKI-1 renal 87% | A498 renal 107% | CCRF-CEM leukemia 104% | MOLT-4 leukemia 104% | SR leukemia 108% | RPMI-8226 leukemia 105% | OVCAR-8 ovarian 100% | OVCAR-5 ovarian 102% | OVCAR-4 ovarian 101% | SK-OV-3 ovarian 105% | IGROV1 ovarian 101% | OVCAR-3 ovarian 108% | HS 578T breast 103% | NCI/ADR-RES ovarian 103%

Cc1cscc(C)c1=S
inactive: SK-MEL-2 melanoma 11.9% | EKVX NSCLC 110% | SN12C renal 87.5% | UO-31 renal 70.5% | TK-10 renal 92.4% | CAKI-1 renal 51.2% | A498 renal 128% | CCRF-CEM leukemia 91.1% | MOLT-4 leukemia 81.2% | SR leukemia 72.9% | RPMI-8226 leukemia 103% | OVCAR-8 ovarian 83.3% | OVCAR-5 ovarian 67.5% | OVCAR-4 ovarian 113% | SK-OV-3 ovarian 98.9% | IGROV1 ovarian 77% | OVCAR-3 ovarian 121% | HS 578T breast 122% | NCI/ADR-RES ovarian 71.1%
active: ACHN renal -5.99%

CN1CCN(CCCOC(=O)c2c3c(n4ccccc24)C(=O)c2ncccc2C3=O)CC1
active: SK-MEL-2 melanoma -52.7% | SN12C renal -66.3% | UO-31 renal -80.9% | TK-10 renal 3.81% | ACHN renal -53.6% | CAKI-1 renal 0.119% | CCRF-CEM leukemia -16.3% | MOLT-4 leukemia -2.53% | SR leukemia -11.2% | RPMI-8226 leukemia -0.22% | OVCAR-8 ovarian 4.94% | OVCAR-5 ovarian -4.35% | OVCAR-4 ovarian -11.6% | SK-OV-3 ovarian -46.4% | IGROV1 ovarian 4.12% | OVCAR-3 ovarian 0.457% | HS 578T breast -1.51% | NCI/ADR-RES ovarian 2.37%
inactive: EKVX NSCLC 37.7% | A498 renal 38.3%

COc1ccccc1-n1c(-c2cc(O)ccc2C)cn2c3c(=O)[nH]c(=O)n(C)c3nc12
inactive: SK-MEL-2 melanoma 89.7% | EKVX NSCLC 87.4% | SN12C renal 41.6% | UO-31 renal 36.4% | TK-10 renal 99.2% | ACHN renal 27.1% | CAKI-1 renal 39.8% | A498 renal 106% | CCRF-CEM leukemia 114% | MOLT-4 leukemia 71.5% | SR leukemia 86.2% | RPMI-8226 leukemia 90.7% | OVCAR-8 ovarian 66.5% | OVCAR-5 ovarian 95.3% | OVCAR-4 ovarian 98.2% | SK-OV-3 ovarian 47.4% | IGROV1 ovarian 10.3% | OVCAR-3 ovarian 65.3% | HS 578T breast 20.4% | NCI/ADR-RES ovarian 101%

CCCn1c(=S)sc2c1nc(C)n1c(Nc3ccccc3)nnc21
inactive: EKVX NSCLC 36.6% | SN12C renal 55.6% | UO-31 renal 71.6% | TK-10 renal 86.7% | ACHN renal 82.8% | CAKI-1 renal 93.9% | A498 renal 57.2% | CCRF-CEM leukemia 66.3% | MOLT-4 leukemia 31.1% | SR leukemia 61.4% | RPMI-8226 leukemia 45.9% | OVCAR-8 ovarian 71.3% | OVCAR-5 ovarian 107% | OVCAR-4 ovarian 42.8% | SK-OV-3 ovarian 89.2% | IGROV1 ovarian 80.3% | OVCAR-3 ovarian 61.5% | HS 578T breast 97.4% | NCI/ADR-RES ovarian 85.4%
active: SK-MEL-2 melanoma -0.18%

CN1CCCc2cc(/C=C3/SC(=S)N(CCc4ccc(O)cc4)C3=O)ccc21
inactive: SK-MEL-2 melanoma 98% | EKVX NSCLC 93.7% | SN12C renal 77.3% | UO-31 renal 52.4% | TK-10 renal 114% | ACHN renal 87.3% | CAKI-1 renal 58.8% | A498 renal 73.5% | CCRF-CEM leukemia 14.8% | MOLT-4 leukemia 51% | SR leukemia 32.9% | RPMI-8226 leukemia 49.5% | OVCAR-8 ovarian 96.6% | OVCAR-5 ovarian 108% | OVCAR-4 ovarian 87.2% | SK-OV-3 ovarian 111% | IGROV1 ovarian 76% | OVCAR-3 ovarian 88.2% | HS 578T breast 93.9% | NCI/ADR-RES ovarian 83.3%

— PubChem BioAssay (NCI)
